# Assay outcomes: PubChem, National Center for Advancing Translational Sciences (NCATS)
# The list is not random: actives were taken first. Their share in the collection is about 21%.
# Shiga toxin inh: Shiga toxin inhibition; 9.2% of 290,000 active; AID 2315; inhibition, % at 38.7 µM; Vero cells, Shiga toxin protein synthesis inhibition reporter; in the data active = inhibition mostly above about 28%, no sharp cut-off; inactive = mostly below about 43%; also: 0% is about no effect
# NS1 inh: inhibitors of influenza NS1 protein function; AID 2326; Potency, µM (series often up to 46.1 µM), for the others: top-dose activity, positive = more growth; 0.4% of 270,000 active; calls by dose curve; also: potency is read from the fitted curve at half-maximal effect; actives are rising curves; nearly all actives have a fitted effect of over 50% in size
#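 A cell-based growth assay was used: compounds that relieve NS1-induced slow growth of budding yeast raise OD600. Assay medium was yeast nitrogen base with ammonium sulphate and -URA supplement, pH 6.0, with 2% galactose.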
# Pf growth 48h: inhibits P. falciparum growth in the first generation, 48 h. 5.9% of 310,000 active. P. falciparum luciferase growth in erythrocytes, 48 h. Potency, µM (doses to about 28.7 µM), for inactives: at the highest dose activity change, negative = inhibition, most hits filed as inhibitors; also: potency is read from the fitted curve at half-maximal effect; % is scaled to controls: 0 for no effect and ±100 for the full control effect
#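 Read-out is firefly luciferase luminescence from an integrated reporter in P. falciparum, so falling signal marks reduced parasite growth. Infected erythrocytes were at 2% hematocrit and 0.1% parasitemia (final) in Albumax-supplemented RPMI 1640.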
# Cycloheximide cs: counter-screen for Shiga toxin inhibitors: cycloheximide protein synthesis inhibition; cell reporter, cycloheximide protein synthesis inhibition counterscreen; max response, %; 12% of 300,000 active; in the data active = max response mostly above about 13%, no sharp cut-off; inactive = mostly below about 14%; also: read at 38.3 µM for the half of the compounds with a filed dose; 0% is about no effect
# Pf growth 96h: P. falciparum growth inhibition at 96 hours | P. falciparum luciferase reporter growth, 96 h | Potency, µM (titrated, usually from 28.7 µM), for inactives: top-dose activity change, negative = inhibition, usual class: inhibitors | 6.9% of 320,000 active; also: potency is read from the fitted curve at half-maximal effect; % is scaled to controls: 0 for no effect and ±100 for the full control effect
#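 Cell-based qHTS: luciferase-tagged P. falciparum in erythrocytes (2% hematocrit, 0.05% parasitemia final) incubated with compounds for 96 hours, 37 C, 5% CO2; luciferase detection reagent then added and luminescence measured.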
# Active calls of the source: *; ? = inconclusive; nt = not tested or not shown; [ ] = another dose, or the depositor's remark. Unless noted, calls follow the shape of the dose curve; as a rule, active = well fitted inhibition curve with a large enough effect; inconclusive = small, poorly fitted or top-dose-only effect, or another doubt; inactive = no such curve, though single readings can be large or run the other way.
SMILES,Shiga toxin inh,NS1 inh,Pf growth 48h,Cycloheximide cs,Pf growth 96h
Oc1ccccc1-c1nc(NCc2cccnc2)c2ccccc2n1,24,-1%,15µM*,10,?
CCOc1ccc(/C(O)=C2/C(=O)C(=O)N(c3cc(C)on3)C2c2ccc(C(=O)OC)cc2)cc1 (centres undefined),6,6%,63%,9,23%
CCCCCn1c(SCC(=O)OCC)nc2cc(C(=O)N3CCC(C(N)=O)CC3)ccc2c1=O,-25,1%,-10%,3,-14%
CCCc1c(C(=O)Nc2cc(C)on2)cnn1-c1ccccc1,15,1%,?,-1,9.3µM*
Cc1ccc(OCC(=O)NNC(=O)C(=O)N2CCCC2)c(C)c1,22,9%,-11%,-4,?
CCOc1cccc(CN2CCCC(CCC(=O)NCc3ccccc3F)C2)c1O (centres undefined),-2,-1%,?,10,1.5µM*
CC(NC(=O)CCc1nnc(Cc2cccc(C(F)(F)F)c2)o1)C1CC1 (centres undefined),92*,-1%,3%,53*,32%
CC(=O)Oc1ccc(C(=O)Nc2ccc(S(=O)(=O)NCC3CCCO3)cc2)cc1 (centres undefined),-6,1%,?,-2,4%
Cc1cc(C)c(NC(=O)Cn2nnc(C(=O)Nc3ccc(F)cc3F)c2N)c(C)c1,-6,-7%,23%,-6,2.6µM*
COc1ccc(NC2=CC(c3ccc(OC)cc3)N(c3ccc(OC)cc3)C2=O)cc1 (centres undefined),22,13%,-4%,2,4%
CCCN1C(=O)/C(=C2\SC(N3CCCCC3)=NC2=O)c2ccccc21,68*,-103%,?,46*,?
O=S(=O)(O)c1cccc2c(N=Nc3ccc(O)c4ncccc34)cccc12,-4,7%,?,1,-17%
Cc1ccc(-c2cc(C(=O)Nc3ccc(S(=O)(=O)N4CC(C)OC(C)C4)cc3)[nH]n2)c(O)c1 (centres undefined),8,3%,0.26µM*,-1,0.66µM*
COc1ccc(C(C(O)C(=O)c2c[nH]c3ccccc23)N2CCN(c3ccc(OC)cc3)CC2)cc1 (centres undefined),10,-9%,13µM*,7,nt
Cc1cccn2c(=O)c(C(=O)NCCCN3CC(C)CC(C)C3)c(O)nc12 (centres undefined),nt,nt,2.1µM*,nt,0.83µM*
OC1(c2ccc(OC(F)F)cc2)CSC(=Nc2cccnc2)N1Cc1ccco1 (centres undefined),-4,nt,?,6,?
CN(NC(=O)c1ccc(Cl)cc1)c1cccc(Cl)n1,-8,1%,34%,15,0%
Cc1cccc(Nc2nc(N)c([N+](=O)[O-])c(NCc3ccco3)n2)c1,21,25%,?,-3,?
NS(=O)(=O)c1ccc(NC(=O)CSc2nc3ccccc3[nH]2)cc1,-7,nt,-5%,2,1%
O=[N+]([O-])c1ccc(O)c2cccnc12,-9,nt,2%,11,47%[5.75 µM]
C=CCOc1ccccc1OC[C@H](O)CNC(C)C,nt,nt,-25%[12.8 µM],nt,?
CCC(C)[C@H](NC(=O)C1CC(=O)N(c2ccc3c(c2)OCO3)C1)C(=O)NC1CCCCC1 (some centres undefined),-3,2%,11%,13,24%
CCn1cc(-c2csc(N)n2)c(C)n1,14,nt,3%,11,?
Cc1ccsc1CN1CC(=O)N(c2c(C)cccc2C)C1=S,4,nt,?,-8,-6%
O=C(CS(=O)(=O)Cc1ccccc1)NCc1ccco1,-7,7%,11%,-4,9%
SMILES,Shiga toxin inh,NS1 inh,Pf growth 48h,Cycloheximide cs,Pf growth 96h
CCc1ccc(NC(=O)CSc2nncn2-c2cccnc2)cc1,151*,-11%,56%,32*,42%
C#CC1(NC(=O)NC(C)C)CCCCC1,-4,7%,7%,3,27%
CCc1ccc(CNc2ccc(O)cc2)cc1,14,27%,12µM*,9,56%
COc1ccc(/C(C#N)=C/c2ccccn2)cc1,110*,-1%,267%,60*,92%
Cc1cc2nc([C@H](C)C(=O)c3ccc(Cl)cc3)c(=O)[nH]c2cc1C,nt,0%,nt,nt,nt
COc1ccccc1C1CC(c2c(-c3ccccc3)c3cc(Cl)ccc3[nH]c2=O)=NN1S(C)(=O)=O (centres undefined),14,26%,12µM*,-3,?
Cc1ccccc1/C=N/N1C(=O)CSC1=S,-6,5%,-2%[0.00184 µM],-3,16%
O=C(CSc1ccc(-c2ccc(F)cc2)nn1)N1CCCc2ccccc21,9,-6%,-2%,7,?
CCN(CC)c1ccc(NC(=O)c2ccco2)cc1,66*,-14%,-11%,23*,-17%
O=C(C(Cc1ccccc1)n1cccc1)N1CCc2ccccc21 (centres undefined),4,-54%,?,3,?
CCCCn1c(SCC(=O)NCc2ccc(OC)c(C(=O)O)c2)nc2cc(S(N)(=O)=O)ccc21,-4,-5%,-13%,1,-4%
CCC(CC)c1nnc(NC(=O)c2ccc3c(c2)OCO3)s1,62*,21%,35%,19*,16%
CN(C(=O)CCn1c(=S)oc2ccccc21)c1ccc(F)cc1,-6,nt,-2%,2,?
CN(C)C(Cc1ccc(Cl)cc1)C(=O)c1ccccc1 (centres undefined),50*,15%,4%,24*,?
CCOC(=O)N1CCN(C(=O)CSc2nnc(-c3cccc(OC)c3)o2)CC1,27,-5%,9.3µM*,-3,nt
CCCC1=[N+](CC(=O)c2ccccc2)CCn2cccc21,-12,9%,0%,1,-4%
O=C(NCC(=O)N1CCCCCC1)c1ccc(Cl)cc1,65*,1%,71%,29*,160%
CC(=O)NCCCNc1ccc([N+](=O)[O-])cc1,35*,-9%,76%,23*,1%
Fc1ccc(CSc2ccc3nnc(-c4cccs4)n3n2)cc1,-6,-2%,11%,-2,?
CN(C)S(=O)(=O)c1cccc(NC(=S)Nc2cccc3cnccc23)c1,17,-7%,6.6µM*,8,3.7µM*
Cc1nn(-c2ccccc2)c(C)c1NC(=O)COC(=O)C1CC(=O)N(CCc2ccccc2)C1 (centres undefined),nt,nt,?,nt,23%
O=C(CC1SC(N2CCCC2)=NC1=O)Nc1ccc(C(=O)Nc2ncccc2O)cc1 (centres undefined),nt,nt,2.6µM*,nt,?
CCC(=O)N1CCc2cc(Br)cc(S(=O)(=O)N3CCC(C(=O)NC(C)C)CC3)c21,-7,-6%,6.6µM*,-4,6%
CC(=O)c1cccc(CN2CCCC(C(=O)Nc3cccc(-n4cccn4)c3)C2)c1 (centres undefined),-2,8%,?,-2,23%
CC(=O)c1cccc(NC(=O)c2c(-c3c(F)cccc3Cl)noc2C)c1,nt,nt,17%,nt,32%
O=C(O)CNC(=O)C(c1ccccc1)c1ccccc1,2,1%,13µM*,3,-23%
O=C(NCc1ccc(Cl)cc1)c1ccc(Br)o1,0,-16%,22%,17,nt
